Results: PubChem BioAssay (EPA / NIEHS)
The source made the active and inactive calls. Rule for the calls: active = hit-call score of the fitted dose curve at least 0.9, where 1 is the maximum; inactive = score below 0.9.

Key:
Details in all cases: mRNA level, 48 h; actives raise or lower the signal
[1] = read-out: Cytochrome P450 3A4 (Homo sapiens) (UniProt P08684); assay: LTEA_HepaRG_CYP3A4: Life Technologies and Expression Analysis (LTEA) Assay for CYP3A4 using HepaRG (AID 2283487)
Method in brief: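 In a human hepatic line (HepaRG), duplicate wells were treated 48 h with up to 100 uM chemical in half-log dilutions. Endpoint: CYP3A4 mRNA induction or loss relative to 0.5% DMSO vehicle, by qRT-PCR.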

[2] = read-out: DNA damage-inducible transcript 3 (DDIT3), DDIT3 (gene 1649); assay: LTEA_HepaRG_DDIT3: Life Technologies and Expression Analysis (LTEA) Assay for DNA damage-inducible transcript 3 (DDIT3) using HepaRG (AID 2283488)
Method in brief: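 DDIT3 transcript was quantified by qRT-PCR with ACTB/GAPDH/POLR2A normalization after 48 h chemical treatment of differentiated HepaRG cells in 0.5% DMSO. Dosing was eight-point, half-log, top 100 uM, duplicate wells. Curves fitted bidirectionally versus DMSO.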

[3] = read-out: Pro-epidermal growth factor (Homo sapiens) (UniProt P01133); assay: LTEA_HepaRG_EGF: Life Technologies and Expression Analysis (LTEA) Assay for Epidermal growth factor (EGF) using HepaRG (AID 2283489)
Method in brief: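 Concentration-response mRNA assay: HepaRG cells dosed 48 h (max 100 uM, 0.5% DMSO), EGF measured by qRT-PCR and normalized to ACTB/GAPDH/POLR2A.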

[4] = read-out: Early growth response protein 1 (EGR1) transcription factor, EGR1 (gene 1958); assay: LTEA_HepaRG_EGR1: Life Technologies and Expression Analysis (LTEA) Assay for Early growth response protein 1 (EGR1) transcription factor using HepaRG (AID 2283490)
Method in brief: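 EGR1 expression change in human HepaRG after 48 h chemical exposure, assessed by housekeeping-normalized qRT-PCR; concentration-response up to 100 uM, fitted in both directions against DMSO controls.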

[5] = read-out: Ezrin (EZR), EZR (gene 7430); assay: LTEA_HepaRG_EZR: Life Technologies and Expression Analysis (LTEA) Assay for Ezrin (EZR) using HepaRG (AID 2283491)
Method in brief: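 Gain or loss of EZR mRNA is scored relative to 0.5% DMSO in human HepaRG cultures treated 48 h with test chemicals in duplicate, eight half-log concentrations from 100 uM.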

[6] = read-out: Cytochrome P450 3A7 (Homo sapiens) (UniProt P24462); assay: LTEA_HepaRG_CYP3A7: Life Technologies and Expression Analysis (LTEA) Assay for CYP3A7 using HepaRG (AID 2283492)
Method in brief: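 qRT-PCR of CYP3A7 in HepaRG lysates after 48 h treatment; concentration-response (8 points, max 100 uM) analysed bidirectionally relative to 0.5% DMSO controls.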

[7] = read-out: CYP3A5 (gene 1577); assay: LTEA_HepaRG_CYP3A5: Life Technologies and Expression Analysis (LTEA) Assay for CYP3A5 using HepaRG (AID 2283493)
Method in brief: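 mRNA levels were quantified by qRT-PCR on Fluidigm arrays and normalized to three housekeeping genes. Differentiated HepaRG cells received 48 h exposure (top 100 uM, half-log steps, 0.5% DMSO vehicle, duplicate); bidirectional fitting versus DMSO.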

[8] = read-out: Fatty Acid-Binding Protein 1 (FABP1), FABP1 (gene 2168); assay: LTEA_HepaRG_FABP1: Life Technologies and Expression Analysis (LTEA) Assay for Fatty Acid-Binding Protein 1 (FABP1) using HepaRG (AID 2283494)
Method in brief: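 Values reflect bidirectional concentration-response fitting of FABP1 mRNA change against 0.5% DMSO controls. Human HepaRG cultures received eight half-log doses (top 100 uM) for 48 h; expression quantified by TaqMan qRT-PCR with housekeeping-gene normalization.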

[9] = read-out: Cytochrome P450 4A22 (Homo sapiens) (UniProt Q5TCH4); assay: LTEA_HepaRG_CYP4A22: Life Technologies and Expression Analysis (LTEA) Assay for Cytochrome P450 4A22 (CYP4A22) using HepaRG (AID 2283495)
Method in brief: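 Concentration-response (8 points, max 100 uM, 0.5% DMSO) in human HepaRG liver cells after 48 h exposure. CYP4A22 mRNA by TaqMan qRT-PCR with housekeeping-gene normalization.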

[10] = read-out: Cytochrome P450 7A1 (Homo sapiens) (UniProt P22680); assay: LTEA_HepaRG_CYP7A1: Life Technologies and Expression Analysis (LTEA) Assay for Cytochrome P450 7A1 (CYP7A1) using HepaRG (AID 2283496)
Method in brief: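 HepaRG, 48 h exposure, 8-pt half-log series from 100 uM, 0.5% DMSO vehicle, duplicates. Readout: TaqMan qRT-PCR mRNA vs three housekeeping genes; bidirectional curve fit against DMSO baseline.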

Measured: AC50

Cytochrome P450 3A4 (Homo sapiens), sequence (P08684 whole entry, looked up): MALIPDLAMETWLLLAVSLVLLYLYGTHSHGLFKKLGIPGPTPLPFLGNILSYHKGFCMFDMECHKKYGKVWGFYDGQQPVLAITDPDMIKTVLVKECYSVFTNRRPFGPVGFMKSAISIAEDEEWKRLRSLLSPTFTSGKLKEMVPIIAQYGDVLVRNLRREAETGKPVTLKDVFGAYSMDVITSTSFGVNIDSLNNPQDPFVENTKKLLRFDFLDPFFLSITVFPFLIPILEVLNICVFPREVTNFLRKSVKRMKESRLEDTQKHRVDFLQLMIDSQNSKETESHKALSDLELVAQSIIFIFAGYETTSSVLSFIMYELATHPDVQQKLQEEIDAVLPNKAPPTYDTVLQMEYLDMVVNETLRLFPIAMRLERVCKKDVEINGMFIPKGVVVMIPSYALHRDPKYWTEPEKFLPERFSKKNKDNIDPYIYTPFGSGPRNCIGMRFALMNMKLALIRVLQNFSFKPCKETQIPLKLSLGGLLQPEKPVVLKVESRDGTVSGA
Cytochrome P450 3A7 (Homo sapiens), sequence (P24462 whole entry, looked up): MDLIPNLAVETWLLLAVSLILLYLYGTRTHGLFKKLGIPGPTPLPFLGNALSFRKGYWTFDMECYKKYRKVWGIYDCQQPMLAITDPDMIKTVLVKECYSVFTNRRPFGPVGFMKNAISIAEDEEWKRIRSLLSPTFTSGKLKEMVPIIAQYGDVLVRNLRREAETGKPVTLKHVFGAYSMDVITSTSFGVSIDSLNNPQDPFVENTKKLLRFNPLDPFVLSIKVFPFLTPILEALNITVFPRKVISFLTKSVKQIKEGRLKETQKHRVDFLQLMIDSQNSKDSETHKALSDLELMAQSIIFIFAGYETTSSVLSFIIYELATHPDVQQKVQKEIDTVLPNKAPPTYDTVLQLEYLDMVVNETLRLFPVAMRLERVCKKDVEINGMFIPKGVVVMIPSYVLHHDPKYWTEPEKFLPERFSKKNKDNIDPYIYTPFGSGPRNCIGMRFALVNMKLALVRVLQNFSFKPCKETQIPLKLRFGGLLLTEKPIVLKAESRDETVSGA

COC(=O)c1ccc(O)cc1
inactive: all assays above

CCCCCCCCCCC
inactive: all assays above

Cc1ccc(C)c(O)c1C
inactive: all assays above

CN1CCCC1=O
inactive: all assays above

Nc1ccc2c(c1)C(=O)c1ccccc1C2=O
active: [2] 20.9 µM | [3] 6.13 µM | [4] 10.4 µM | [7] 1.6 µM | [8] 13.6 µM | [9] 31 µM | [10] 8.9 µM
inactive: [1] | [5] | [6]

c1cc(-c2ccncc2)ccn1
active: [6] 50 µM
inactive: all other assays above

Nc1nc(N)c2nc(CNc3ccc(C(=O)N[C@@H](CCC(=O)O)C(=O)O)cc3)cnc2n1
active: [4] 0.102 µM | [7] 0.0852 µM | [10] 0.162 µM
inactive: all other assays above

Cc1cccc(C)c1O
inactive: all assays above

O=c1[nH]cc(F)c(=O)[nH]1
active: [4] 70.9 µM | [9] 35 µM | [10] 64.6 µM
inactive: all other assays above

COc1cc(C=O)ccc1O
inactive: all assays above

CCCc1cc(=O)[nH]c(=S)[nH]1
inactive: all assays above

Cc1ccccc1Cl
inactive: all assays above

CC(CO)OC(C)CO (stereo unspecified) (tested in a mixture with another compound)
inactive: all assays above

COCCOCCOC
active: [2] 1.38 µM | [3] 1.09 µM
inactive: all other assays above

CNC(=O)[C@H]1O[C@@H](n2cnc3c(NCc4cc(Cl)ccc4OCc4cc(C)no4)ncnc32)[C@H](O)[C@@H]1N
inactive: all assays above

CCCCCCOCCO
inactive: all assays above

CCCCCCCCCCCCCCCC
inactive: all assays above

O=[N+]([O-])C(CO)(CO)CO
inactive: all assays above

Cc1cccc([N+](=O)[O-])c1C
inactive: all assays above

Oc1ccc2c(c1)OC[C@@H](N1CCC(O)(c3ccc(F)cc3)CC1)[C@H]2O
inactive: all assays above

Cc1ccc(N(C)C)cc1
inactive: all assays above

Cc1ccc2ncccc2c1
inactive: all assays above

CC1=C(/C=C/C(C)=C/C=C/C(C)=C/CO)C(C)(C)CCC1
active: [1] 23.6 µM | [3] 52.2 µM | [8] 26.3 µM | [9] 22.2 µM | [10] 21.9 µM
inactive: all other assays above

COc1ccc(S(=O)(=O)N2C(=O)[C@@](c3ccccc3OC)(N3C[C@H](O)C[C@H]3C(=O)N(C)C)c3cc(Cl)ccc32)c(OC)c1
active: [1] 32.9 µM | [2] 73.8 µM | [4] 81.1 µM | [5] 11.5 µM | [6] 30.4 µM | [7] 13.2 µM | [8] 26.9 µM | [9] 15.8 µM | [10] 21 µM
inactive: [3]

CC1(C)CC(N=C=O)CC(C)(CN=C=O)C1 (stereo unspecified)
active: [8] 26.2 µM
inactive: all other assays above

Oc1ccc2ccccc2c1N=Nc1ccccc1
active: [1] 1.81 µM | [4] 3.53 µM | [6] 2.19 µM | [7] 8.1 µM | [8] 16.2 µM | [10] 16.3 µM
inactive: [2] | [3] | [5] | [9]

C=CCc1ccc(O)c(OC)c1
inactive: all assays above

CC(=O)OCCOCCOCCOC(C)=O
inactive: all assays above

C1CCC(SSC2CCCCC2)CC1
inactive: all assays above

CCCCc1ccc2c(n1)[C@@H](c1ccc(OC)cc1C[C@H](C)C(=O)O)[C@H](C(=O)O)[C@H]2c1ccc2c(c1)OCO2
inactive: all assays above

CCOc1ccc2c(c1)C(C)=CC(C)(C)N2
active: [1] 1.73 µM | [6] 1.12 µM | [8] 50 µM | [10] 33.3 µM
not listed: [7]
inactive: all other assays above

CC(=O)OC/C=C(\C)CCC=C(C)C
inactive: all assays above

CCCCCCCC=O
active: [2] 9.92 µM
not listed: [7]
inactive: all other assays above

CCCCCCCCCCCCCCCCCC(=O)O
inactive: all assays above

CCCCCCCCCCCC(=O)OC
not listed: [7]
inactive: all other assays above

CC(=O)Oc1ccccc1C(=O)O
not listed: [7]
inactive: all other assays above

Cc1cc(=O)[nH]c(=S)[nH]1
not listed: [7]
inactive: all other assays above

O=C(N[C@@H](Cc1ccccc1)[C@@H](O)C(=O)N1C[C@@H](O)[C@@H](O)C1)c1cc2cc(Cl)ccc2[nH]1
active: [2] 73.1 µM | [5] 9.92 µM | [6] 12.6 µM | [9] 14.3 µM
not listed: [7]
inactive: all other assays above

CCc1c(C(=O)NN2CCCCC2)nn(-c2ccc(Cl)cc2Cl)c1-c1ccc(Br)cc1
inactive: [3] | [5]
active: [1] 31.7 µM | [2] 32.5 µM | [4] 12.2 µM | [6] 23.1 µM | [8] 36.2 µM | [9] 15.8 µM | [10] 37.6 µM

C=CCOC(=O)c1ccccc1C(=O)OCC=C
not listed: [7]
inactive: all other assays above

CCCCOC(=O)CCCCCCCCC(=O)OCCCC
not listed: [7]
inactive: all other assays above

Cc1oc(-c2ccccc2)nc1CCOc1cccc2c1ccn2CCC(=O)O
active: [1] 80.1 µM | [2] 79.2 µM | [4] 4.76 µM | [5] 9.92 µM | [6] 11.4 µM | [8] 87.6 µM | [9] 85.2 µM | [10] 82.3 µM
inactive: [3] | [7]
